High-throughput results from PubChem BioAssay.
The full list was thinned out, with hits kept by preference.
Chlamy TAG = inducers of TAG accumulation in Chlamydomonas, primary screen, qHTS, Chlamydomonas reinhardtii; Nile Red fluorescence, 72 h; calls only at 10 µM (by protocol); 44,000 compounds, 0.84% hits; AID 1159537, 2015; call rule not given here;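 further: hits raise Nile Red signal meaning more stored TAG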
Of the large screens only hits and unclear results are named; the others gave an inactive call.

CC(=O)Nc1ccc(OCC(=O)Nc2cc(Cl)cc(Cl)c2)cc1	Chlamy TAG active
C=CCc1cc(OC)ccc1OCCCCn1ccnc1	none
Cc1ccc(OCC(=O)N2CCN(C(=O)c3cccc(Cl)c3)CC2)cc1	none
O=[N+]([O-])c1ccc(C(O)CN2CCN(Cc3ccccc3)CC2)cc1 (stereo unspecified)	Chlamy TAG active
Cc1cc(C=O)c(C)n1-c1ccc(O)cc1	none
O=[N+]([O-])c1cccc(CN2CCN(C3CCCC3)CC2)c1	none
O=C(NCc1ccco1)c1c(F)c(F)c(F)c(F)c1F	none
Cc1ccc(NC(=O)Cn2cc(C=O)c3ccccc32)c(C)c1	none
C=CCc1cc(OC)ccc1OCCOCCn1ccnc1	Chlamy TAG active
O=C(O)c1cccc(NS(=O)(=O)c2ccc(Cl)c(C(=O)Nc3ccccc3[N+](=O)[O-])c2)c1	none
c1ccc(N2CCN(c3ncnc4sc5c(c34)CCC5)CC2)cc1	none
O=[N+]([O-])c1ccc(N2CCN(S(=O)(=O)/C=C/c3ccccc3)CC2)cc1	none
Cn1c(NC(=O)c2cncc(Br)c2)nc2ccccc21	none
O=C(COc1ccc(Cl)cc1)Nc1ccc(Br)cc1	none
O=[N+]([O-])c1ccc(N2CCN(Cc3ccccc3)CC2)nc1	none
COc1ccc(CNC2CCSC2)cc1 (stereo unspecified)	Chlamy TAG active
COc1ccc(CNC2CCCCC2C)cc1 (stereo unspecified)	none
CCN(CC)CCN(C)Cc1ccc([N+](=O)[O-])cc1	none
CCOC(=O)N1CCN(Cc2ccc(N(C)C)cc2)CC1	none
O=C(Nc1ncc([N+](=O)[O-])s1)C1CCCCC1	none
Cc1ccc(OCC(O)CN2CCN(Cc3ccccc3)CC2)cc1C (stereo unspecified)	none
Brc1ccc(CN2CCN(c3ncccn3)CC2)s1	none
CN(CC(O)COc1ccc(F)cc1)C1CCCCC1 (stereo unspecified)	Chlamy TAG active
O=C(Nc1cc(Cl)ccc1O)C(c1ccccc1)c1ccccc1	none
Cc1cc(NS(=O)(=O)c2ccc(NC(=O)C(Cl)(Cl)Cl)cc2)nc(C)n1	none
CCCNC1=C(N(C(C)=O)c2cccc(F)c2)C(=O)c2ccccc2C1=O	none
CN(CC(O)COCc1ccccc1)C1CCCCC1 (stereo unspecified)	none
O=[N+]([O-])c1ccc(C(O)CN2CCc3ccccc32)cc1 (stereo unspecified)	none
COc1ccccc1C(=O)NCc1cccs1	none
Cc1ccc(OCC(O)CN(C)C)cc1 (stereo unspecified)	none
COc1ccc(Cl)cc1-n1c(C)cc(C=O)c1C	none
Cc1c(C(=O)Nc2ccc(N3CCOCC3)c(Cl)c2)cccc1[N+](=O)[O-]	none
O=[N+]([O-])c1ccc(CN2CCN(C3CCCC3)CC2)cc1	Chlamy TAG active
Cc1ccc(OCC(O)CN(C)C2CCCCC2)cc1C (stereo unspecified)	Chlamy TAG active
N#CC1=C(N)SC(N)=C(C#N)C1c1ccc(-c2ccccc2)cc1	none
Cn1c2c(c(=O)n(C)c1=O)C(c1cccc(Br)c1)C(C#N)=C(N)O2 (stereo unspecified)	none
CC(C)(C)c1ccccc1OCCCSC#N	none
O=[N+]([O-])c1cc(Br)c(O)c(/C=C/c2ccc3cccc(O)c3n2)c1	none
CC(=O)N(C1=C(Nc2ccccc2)C(=O)c2ccccc2C1=O)c1ccccc1	Chlamy TAG active
OC(COc1ccccc1Br)CN(C1CCCCC1)C1CCCCC1 (stereo unspecified)	none
COc1ccc(-c2nc3c4c5c(sc4ncn3n2)CCCC5)cc1	none
C/C(Nc1cccc(C)n1)=C(\C#N)C(N)=O	none
O=[N+]([O-])c1ccc(CN2CCN(C3CCCCC3)CC2)cc1	none
Cc1cc(C)n(-c2cc(C)c3ccccc3n2)n1	none
COc1ccc(CN2CCN(c3ncnc4sc5c(c34)CCCC5)CC2)cc1	Chlamy TAG active
COc1cccc(N(C(C)=O)C2=C(NC3CCCCC3)C(=O)c3ccccc3C2=O)c1	none
Cc1cc(C=O)c(C)n1-c1ccc(Br)cc1F	Chlamy TAG active
COc1ccc(CNCc2ccc(OC)cc2)cc1	none
C=CCc1cc(OC)ccc1OCCn1ccnc1	none
CC(=O)Nc1ccc(NC(=O)COc2ccc(C)c(C)c2)cc1	none
